# What was measured:
# [1] = molecular target: T1, Tyrosine-protein kinase receptor TYRO3 (Homo sapiens) (UniProt Q06418); settings: at 1 µM
# T1 sequence (whole entry): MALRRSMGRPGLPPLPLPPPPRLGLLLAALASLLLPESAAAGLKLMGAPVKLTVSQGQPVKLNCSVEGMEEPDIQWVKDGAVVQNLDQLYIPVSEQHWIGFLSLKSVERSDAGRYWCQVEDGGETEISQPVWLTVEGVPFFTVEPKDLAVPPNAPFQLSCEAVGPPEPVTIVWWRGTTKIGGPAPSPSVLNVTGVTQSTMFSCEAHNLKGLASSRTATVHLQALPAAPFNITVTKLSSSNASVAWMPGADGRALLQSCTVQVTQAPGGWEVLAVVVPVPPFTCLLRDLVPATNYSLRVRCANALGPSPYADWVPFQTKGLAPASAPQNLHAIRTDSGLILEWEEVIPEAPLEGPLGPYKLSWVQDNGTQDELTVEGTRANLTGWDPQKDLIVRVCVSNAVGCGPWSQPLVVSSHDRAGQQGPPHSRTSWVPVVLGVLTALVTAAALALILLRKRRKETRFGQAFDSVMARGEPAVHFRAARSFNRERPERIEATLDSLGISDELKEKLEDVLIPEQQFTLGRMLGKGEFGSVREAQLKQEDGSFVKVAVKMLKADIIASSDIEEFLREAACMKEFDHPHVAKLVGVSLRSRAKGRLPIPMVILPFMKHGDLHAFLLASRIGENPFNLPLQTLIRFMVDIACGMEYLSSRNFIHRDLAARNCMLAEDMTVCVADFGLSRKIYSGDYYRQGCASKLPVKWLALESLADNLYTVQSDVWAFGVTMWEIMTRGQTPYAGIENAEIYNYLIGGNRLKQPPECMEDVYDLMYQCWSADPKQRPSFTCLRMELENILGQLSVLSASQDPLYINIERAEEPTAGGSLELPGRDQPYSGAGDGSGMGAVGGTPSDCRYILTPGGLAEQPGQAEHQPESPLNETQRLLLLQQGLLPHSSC
# [2] = molecular target: Tyrosine-protein kinase Yes (Homo sapiens) (UniProt P07947); settings: at 0.1 µM
# [3] = molecular target: Tyrosine-protein kinase Yes (Homo sapiens) (UniProt P07947); settings: at 1 µM
# [4] = molecular target: T2, Tyrosine-protein kinase ZAP-70 (Homo sapiens) (UniProt P43403); settings: at 0.1 µM
# T2 sequence (whole entry): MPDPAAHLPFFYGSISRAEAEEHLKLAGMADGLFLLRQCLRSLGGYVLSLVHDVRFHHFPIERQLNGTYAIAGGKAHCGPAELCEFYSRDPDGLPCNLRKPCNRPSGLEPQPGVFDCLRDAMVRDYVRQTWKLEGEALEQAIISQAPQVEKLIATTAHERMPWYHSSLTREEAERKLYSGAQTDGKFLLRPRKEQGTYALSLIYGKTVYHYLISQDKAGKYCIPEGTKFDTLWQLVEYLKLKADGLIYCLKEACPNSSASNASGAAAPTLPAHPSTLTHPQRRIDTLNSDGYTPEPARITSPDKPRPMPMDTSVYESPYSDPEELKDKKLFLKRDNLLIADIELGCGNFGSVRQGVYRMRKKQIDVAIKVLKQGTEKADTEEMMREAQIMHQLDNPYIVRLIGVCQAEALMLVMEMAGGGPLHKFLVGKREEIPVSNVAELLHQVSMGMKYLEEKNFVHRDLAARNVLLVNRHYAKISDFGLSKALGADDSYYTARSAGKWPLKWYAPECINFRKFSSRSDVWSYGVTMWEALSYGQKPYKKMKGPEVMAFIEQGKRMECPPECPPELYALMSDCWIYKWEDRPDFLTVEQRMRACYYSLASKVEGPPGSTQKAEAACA
# [5] = molecular target: T2, Tyrosine-protein kinase ZAP-70 (Homo sapiens); settings: at 1 µM
# [6] = molecular target: Serine/threonine-protein kinase B-raf (Homo sapiens) (UniProt P15056); settings: at 0.1 µM
# [7] = molecular target: Serine/threonine-protein kinase B-raf (Homo sapiens) (UniProt P15056); settings: at 1 µM
# [8] = test system: Serine/threonine-protein kinase B-raf (Homo sapiens), P15056 [V600E]; settings: at 0.1 µM
# [9] = test system: Serine/threonine-protein kinase B-raf (Homo sapiens), P15056 [V600E]; settings: at 1 µM
# [10] = molecular target: RAF proto-oncogene serine/threonine-protein kinase (Homo sapiens) (UniProt P04049); settings: at 0.1 µM
# [11] = molecular target: RAF proto-oncogene serine/threonine-protein kinase (Homo sapiens) (UniProt P04049); settings: at 1 µM
# [12] = molecular target: T3, Interleukin-1 receptor-associated kinase 4 (Homo sapiens) (UniProt Q9NWZ3); settings: at 0.1 µM
# T3 sequence (whole entry): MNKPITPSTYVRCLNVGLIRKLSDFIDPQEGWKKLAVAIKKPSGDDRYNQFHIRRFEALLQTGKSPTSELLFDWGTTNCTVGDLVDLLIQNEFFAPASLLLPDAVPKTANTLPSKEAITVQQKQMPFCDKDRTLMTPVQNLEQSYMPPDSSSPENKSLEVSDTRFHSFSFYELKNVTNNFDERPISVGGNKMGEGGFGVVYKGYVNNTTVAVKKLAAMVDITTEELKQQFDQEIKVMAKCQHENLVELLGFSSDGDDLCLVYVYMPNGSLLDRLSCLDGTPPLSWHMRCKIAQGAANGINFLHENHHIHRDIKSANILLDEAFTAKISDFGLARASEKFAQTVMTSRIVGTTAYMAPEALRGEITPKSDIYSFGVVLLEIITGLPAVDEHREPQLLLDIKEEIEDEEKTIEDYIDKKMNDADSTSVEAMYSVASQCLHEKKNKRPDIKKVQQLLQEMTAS
# [13] = molecular target: T3, Interleukin-1 receptor-associated kinase 4 (Homo sapiens); settings: at 1 µM
# [14] = molecular target: Leucine-rich repeat serine/threonine-protein kinase 2 (Homo sapiens) (UniProt Q5S007); settings: at 0.1 µM
# [15] = molecular target: Leucine-rich repeat serine/threonine-protein kinase 2 (Homo sapiens) (UniProt Q5S007); settings: at 1 µM
# [16] = test system: Leucine-rich repeat serine/threonine-protein kinase 2 (Homo sapiens), Q5S007 [G2019S]; settings: at 0.1 µM
# [17] = test system: Leucine-rich repeat serine/threonine-protein kinase 2 (Homo sapiens), Q5S007 [G2019S]; settings: at 1 µM
# Sequence of Serine/threonine-protein kinase B-raf (Homo sapiens) (P15056 whole entry): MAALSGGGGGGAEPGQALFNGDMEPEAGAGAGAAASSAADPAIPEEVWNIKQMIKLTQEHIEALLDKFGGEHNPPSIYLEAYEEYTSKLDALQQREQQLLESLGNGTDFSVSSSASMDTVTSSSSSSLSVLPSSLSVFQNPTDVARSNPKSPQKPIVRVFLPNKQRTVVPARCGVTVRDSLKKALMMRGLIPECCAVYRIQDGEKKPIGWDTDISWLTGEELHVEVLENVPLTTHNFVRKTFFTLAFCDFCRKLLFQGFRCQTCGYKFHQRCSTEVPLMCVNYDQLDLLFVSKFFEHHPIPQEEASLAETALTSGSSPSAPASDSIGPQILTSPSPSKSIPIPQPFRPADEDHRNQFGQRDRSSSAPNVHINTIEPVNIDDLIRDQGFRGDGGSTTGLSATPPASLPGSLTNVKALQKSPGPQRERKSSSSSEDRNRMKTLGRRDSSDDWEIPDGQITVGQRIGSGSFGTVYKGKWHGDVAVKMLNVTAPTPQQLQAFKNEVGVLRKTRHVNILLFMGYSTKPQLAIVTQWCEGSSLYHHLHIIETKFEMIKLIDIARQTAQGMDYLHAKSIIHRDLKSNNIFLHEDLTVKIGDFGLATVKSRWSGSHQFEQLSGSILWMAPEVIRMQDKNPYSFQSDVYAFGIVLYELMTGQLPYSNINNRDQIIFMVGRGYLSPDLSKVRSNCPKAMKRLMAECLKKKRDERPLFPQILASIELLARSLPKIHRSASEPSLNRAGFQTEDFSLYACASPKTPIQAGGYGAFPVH
# Sequence of Tyrosine-protein kinase Yes (Homo sapiens) (P07947 2-543 limits assumed): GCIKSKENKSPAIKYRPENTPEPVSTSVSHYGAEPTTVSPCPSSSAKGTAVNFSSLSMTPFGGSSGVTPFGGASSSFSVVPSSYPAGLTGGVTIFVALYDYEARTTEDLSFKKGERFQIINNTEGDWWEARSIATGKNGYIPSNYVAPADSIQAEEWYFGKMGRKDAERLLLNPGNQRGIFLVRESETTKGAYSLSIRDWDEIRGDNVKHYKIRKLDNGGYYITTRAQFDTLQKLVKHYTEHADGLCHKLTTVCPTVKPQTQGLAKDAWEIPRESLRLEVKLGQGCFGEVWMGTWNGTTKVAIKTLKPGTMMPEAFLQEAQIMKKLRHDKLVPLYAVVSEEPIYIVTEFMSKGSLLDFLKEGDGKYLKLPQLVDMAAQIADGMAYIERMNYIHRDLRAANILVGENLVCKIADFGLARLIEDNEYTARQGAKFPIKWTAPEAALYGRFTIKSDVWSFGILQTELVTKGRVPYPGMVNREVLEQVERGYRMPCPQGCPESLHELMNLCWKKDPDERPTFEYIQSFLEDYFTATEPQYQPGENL
# Sequence of RAF proto-oncogene serine/threonine-protein kinase (Homo sapiens) (P04049 whole entry): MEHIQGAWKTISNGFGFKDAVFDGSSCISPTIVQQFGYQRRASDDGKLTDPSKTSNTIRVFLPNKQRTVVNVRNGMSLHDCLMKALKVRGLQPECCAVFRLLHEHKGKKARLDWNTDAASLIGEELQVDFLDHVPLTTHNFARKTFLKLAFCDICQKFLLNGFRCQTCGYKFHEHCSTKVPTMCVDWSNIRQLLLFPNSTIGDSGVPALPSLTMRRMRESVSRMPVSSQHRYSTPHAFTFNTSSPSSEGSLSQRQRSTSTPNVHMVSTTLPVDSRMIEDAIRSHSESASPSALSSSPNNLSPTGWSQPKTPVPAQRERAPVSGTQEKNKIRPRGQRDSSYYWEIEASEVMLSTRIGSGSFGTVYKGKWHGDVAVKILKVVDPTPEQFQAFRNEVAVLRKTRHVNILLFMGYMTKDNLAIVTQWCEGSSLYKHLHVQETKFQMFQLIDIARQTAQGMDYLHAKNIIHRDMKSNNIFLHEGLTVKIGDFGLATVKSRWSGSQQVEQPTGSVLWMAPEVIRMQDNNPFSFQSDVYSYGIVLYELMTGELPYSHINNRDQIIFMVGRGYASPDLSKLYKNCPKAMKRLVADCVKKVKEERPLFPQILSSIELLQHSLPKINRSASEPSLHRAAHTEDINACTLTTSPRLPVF
# Sequence of Leucine-rich repeat serine/threonine-protein kinase 2 (Homo sapiens) (Q5S007 whole entry): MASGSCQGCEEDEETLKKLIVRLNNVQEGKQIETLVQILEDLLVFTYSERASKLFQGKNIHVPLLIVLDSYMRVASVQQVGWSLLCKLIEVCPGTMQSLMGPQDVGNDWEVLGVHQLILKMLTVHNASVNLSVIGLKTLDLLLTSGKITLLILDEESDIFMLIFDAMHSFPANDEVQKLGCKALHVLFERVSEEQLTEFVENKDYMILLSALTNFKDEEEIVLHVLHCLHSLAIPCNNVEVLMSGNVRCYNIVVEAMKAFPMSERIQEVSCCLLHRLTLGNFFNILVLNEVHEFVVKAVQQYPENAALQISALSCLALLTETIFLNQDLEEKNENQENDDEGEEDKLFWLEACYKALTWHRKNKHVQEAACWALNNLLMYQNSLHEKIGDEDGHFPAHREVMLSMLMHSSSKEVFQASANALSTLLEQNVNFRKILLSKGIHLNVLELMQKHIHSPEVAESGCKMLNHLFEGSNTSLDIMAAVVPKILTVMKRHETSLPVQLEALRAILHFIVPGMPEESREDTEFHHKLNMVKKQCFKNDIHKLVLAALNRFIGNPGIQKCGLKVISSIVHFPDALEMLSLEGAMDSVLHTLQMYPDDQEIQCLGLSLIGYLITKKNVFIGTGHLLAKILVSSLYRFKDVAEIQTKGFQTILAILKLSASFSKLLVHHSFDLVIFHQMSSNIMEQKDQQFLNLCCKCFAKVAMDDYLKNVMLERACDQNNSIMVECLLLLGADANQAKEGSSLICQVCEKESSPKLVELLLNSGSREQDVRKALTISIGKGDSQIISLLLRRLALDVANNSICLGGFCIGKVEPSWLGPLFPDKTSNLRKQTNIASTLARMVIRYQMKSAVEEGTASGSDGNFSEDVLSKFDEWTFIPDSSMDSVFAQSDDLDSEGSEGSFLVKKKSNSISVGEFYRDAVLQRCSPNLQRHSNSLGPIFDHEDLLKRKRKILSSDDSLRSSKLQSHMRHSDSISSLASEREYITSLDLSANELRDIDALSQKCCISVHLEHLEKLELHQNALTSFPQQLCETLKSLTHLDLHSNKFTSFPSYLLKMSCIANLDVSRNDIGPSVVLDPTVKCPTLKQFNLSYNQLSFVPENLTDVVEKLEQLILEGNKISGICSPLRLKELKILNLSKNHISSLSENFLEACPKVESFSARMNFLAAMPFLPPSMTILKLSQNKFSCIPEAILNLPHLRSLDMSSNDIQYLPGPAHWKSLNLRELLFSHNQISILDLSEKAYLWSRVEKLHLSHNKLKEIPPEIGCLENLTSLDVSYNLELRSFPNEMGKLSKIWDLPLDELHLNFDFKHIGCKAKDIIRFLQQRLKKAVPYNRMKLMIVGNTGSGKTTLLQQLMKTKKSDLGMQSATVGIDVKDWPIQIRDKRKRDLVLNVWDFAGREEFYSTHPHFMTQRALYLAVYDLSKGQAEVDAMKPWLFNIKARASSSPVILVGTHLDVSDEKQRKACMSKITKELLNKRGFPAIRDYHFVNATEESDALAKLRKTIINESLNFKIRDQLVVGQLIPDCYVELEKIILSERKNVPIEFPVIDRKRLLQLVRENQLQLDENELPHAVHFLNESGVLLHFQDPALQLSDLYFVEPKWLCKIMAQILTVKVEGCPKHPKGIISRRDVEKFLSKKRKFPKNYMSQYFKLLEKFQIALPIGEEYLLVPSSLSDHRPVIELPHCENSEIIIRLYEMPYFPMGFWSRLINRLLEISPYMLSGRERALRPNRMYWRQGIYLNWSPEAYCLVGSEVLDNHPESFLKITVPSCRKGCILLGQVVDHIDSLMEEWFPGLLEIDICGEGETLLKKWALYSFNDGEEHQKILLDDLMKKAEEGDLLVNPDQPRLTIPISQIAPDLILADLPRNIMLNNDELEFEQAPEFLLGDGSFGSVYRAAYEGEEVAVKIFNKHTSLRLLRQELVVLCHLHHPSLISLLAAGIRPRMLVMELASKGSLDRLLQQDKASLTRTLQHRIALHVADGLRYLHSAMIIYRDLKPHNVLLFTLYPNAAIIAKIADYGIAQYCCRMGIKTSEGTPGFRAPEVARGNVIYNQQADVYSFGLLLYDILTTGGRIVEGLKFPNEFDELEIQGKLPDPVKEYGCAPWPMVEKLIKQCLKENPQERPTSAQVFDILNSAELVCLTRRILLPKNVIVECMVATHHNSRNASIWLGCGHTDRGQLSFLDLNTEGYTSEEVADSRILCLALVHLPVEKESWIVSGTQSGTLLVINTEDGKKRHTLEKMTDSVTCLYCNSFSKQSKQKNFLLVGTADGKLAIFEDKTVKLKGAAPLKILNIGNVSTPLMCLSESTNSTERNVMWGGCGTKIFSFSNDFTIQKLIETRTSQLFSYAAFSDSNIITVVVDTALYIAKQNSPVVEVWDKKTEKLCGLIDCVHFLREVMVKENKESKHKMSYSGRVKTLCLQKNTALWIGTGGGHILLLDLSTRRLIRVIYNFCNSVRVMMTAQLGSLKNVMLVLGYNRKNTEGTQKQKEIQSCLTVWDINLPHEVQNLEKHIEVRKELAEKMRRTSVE
# Sequence of Serine/threonine-protein kinase B-raf (Homo sapiens), P15056 [V600E] (P15056 whole entry V600E): as the sequence (P15056 whole entry) above, with V600E counted along it
# Sequence of Leucine-rich repeat serine/threonine-protein kinase 2 (Homo sapiens), Q5S007 [G2019S] (Q5S007 whole entry G2019S): as the sequence (Q5S007 whole entry) above, with G2019S counted along it
Structure (SMILES),inhibition [1] [%],inhibition [2] [%],inhibition [3] [%],inhibition [4] [%],inhibition [5] [%],inhibition [6] [%],inhibition [7] [%],inhibition [8] [%],inhibition [9] [%],inhibition [10] [%],inhibition [11] [%],inhibition [12] [%],inhibition [13] [%],inhibition [14] [%],inhibition [15] [%],inhibition [16] [%],inhibition [17] [%]
CCc1cccc(CC)c1/C=C/c1cncc(C(=O)NC)c1,2.78,3.04,-1.48,0.45,0.77,3.23,2.6,2.71,2.87,5.4,-1.79,-3.49,1.51,3.05,4.51,2.33,7.93
CN(c1ccc(NC(=O)Nc2c(Cl)cccc2Cl)cc1)c1ccnc(Nc2cccc(CS(C)(=O)=O)c2)n1,17.4,17.6,28.2,4.97,9.82,1.79,4.11,2.49,5.8,0.7,1.82,0.17,1.26,12.2,15.4,9.38,20.4
Fc1ccc(-c2ncn(C3CCNCC3)c2-c2ccnc(Oc3ccc(F)c(F)c3)n2)cc1,1.35,2.3,0.42,-5.04,-3.78,6.07,6.2,4.48,4.06,-1.78,-0.68,1.33,1.17,-3.16,-4.05,0.63,2.39
CN(C)c1ccc2c(c1)/C(=C/Nc1ccc(S(N)(=O)=O)cc1)C(=O)N2,7.48,2.8,14.3,2.05,5.7,2.49,4.91,2.9,5,3.91,-6.53,2.88,0.86,5.77,16.7,7.03,36.4
Cc1ccc(C(=O)NC(C)C)cc1-c1ccc(C(=O)NCC2CC2)cc1,-0.5,-0.21,-0.56,-5.65,-1.41,-3.13,-5.03,-4.24,-2.75,-1.46,-1.23,-1.36,-0.58,-0.57,-1.69,0.59,2.07
CCc1nccc2c1nc(-c1nonc1N)n2CC,-0.82,0.39,1.95,1.4,0.96,-0.39,1.49,0.46,1.01,-4.45,-5.16,2.27,-1.82,0.68,2.47,0.78,2.99
NC(=O)c1cc(-c2ccncc2)cc(-c2ccccc2)c1N,3.61,7.5,36,4.11,29,8.42,8.98,8.18,8.65,1.06,-6.49,2.85,2.52,3.59,8.2,4.3,12.3
Fc1ccc(-c2ncn(C3CCNCC3)c2-c2ccnc(Oc3ccc(Oc4ccccc4)cc3)n2)cc1,2.08,0.21,4.26,0.95,0.36,6.4,11.6,4.03,8.67,1.44,0.47,1.5,1.78,0.62,5.34,5.08,8.01
N#Cc1ccc(Oc2nccc(-c3c(-c4ccc(F)cc4)ncn3C3CCNCC3)n2)cc1,3.55,3.38,3.87,-0.57,1.9,6.93,6.24,4.98,4.44,-1.66,-0.95,2.17,2.43,2.8,3.91,4.91,4.95
NCc1ccc(-n2c(-c3nonc3N)nc3cnccc32)cc1,3.1,0.26,3.43,,6.32,7.22,9.93,8.7,8.53,8.42,3.91,-0.81,2.35,17.2,53.5,22,54.1
COc1cc(C)c(N(C)C(=O)CN(C)C)cc1Nc1nc(Nc2cccc(F)c2C(N)=O)c2cc[nH]c2n1,-0.84,0.04,-3.38,-1.25,-6.34,1.62,3.95,2.25,3.53,-0.36,-0.93,-1.54,1.55,20.4,18.8,45.5,57.7
COc1cc(Nc2ncc(-c3ccccc3)o2)cc(OC)c1OC,1.3,11.5,46.6,-2.95,0.62,-1.68,-1.94,-1.66,-1.09,-3.29,-4.59,-0.52,0.55,0.73,8.78,4.17,21.3
O=C1NC(=O)C(c2cccc(Cl)c2)=C1Nc1ccc(Cl)c(C(=O)O)c1,2.5,4.03,6,4.89,2.76,5.48,2.76,6.61,4.77,2.73,17.7,3.69,1.5,2.15,4.76,3.36,7.81
Fc1ccc(-c2ncn(C3CCNCC3)c2-c2ccnc(Oc3ccc4c(c3)OCO4)n2)cc1,3.42,3.41,3.52,0.26,-6.92,7.39,12.7,6.25,8.22,1.31,-0.17,2.54,2.7,5.57,11.2,6.45,10.9
NS(=O)(=O)c1ccc(Nc2cc(-c3ccc(O)c(F)c3)n[nH]2)cc1,52.3,-3.77,11.7,,,-4.38,-2.42,-4.83,-3.52,-4.11,0.94,3.6,-1.08,1.51,13.2,4.54,29.7

# Source: ChEMBL document CHEMBL1961873, “Compounds: GSK PKIS; Assays: Nanosyn kinase panel” (2012)
